Source: PubChem BioAssay
This excerpt belongs to a sample that is enriched for hits.
Pf Dd2 growth: blocks in vitro growth of P. falciparum Dd2; P. falciparum Dd2 growth, SYBR Green, 72 h; Potency, µM (top dose mostly 28.9 µM), without a hit: at the top dose activity, negative = inhibition, hits mostly inhibitors; hit rate 4.3% among 120,000; AID 1347417; active = well fitted inhibition curve with a large enough effect;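 note: plate controls were DMSO vehicle for no effect and reference drug for full effect; nearly all actives have a fitted effect of over 65% in size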
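Infected erythrocytes (Dd2, 0.3% parasitemia, 2.5% hematocrit final) are added to compound in RPMI-1640/Albumax II medium, grown 72 h at 37C in low oxygen, then lysed with saponin/Triton-X containing SYBR Green and read by fluorescence.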
* = called active by the depositor; i = inactive; [ ] = dose if it differs, or a comment. Potency is the fitted concentration of half-maximal effect.

SMILES | Pf Dd2 growth
CCCC1=Nc2cc(C(=O)NCc3ccccc3)ccc2Sc2ccccc21 | 11.2µM*
Cc1ccc(C)c(CN2CC(C(=O)NCc3ccncc3)C3(CCOCC3)C2)c1 (centres undefined) | -23.4%
Cc1ccc(N2CCN(C(=O)c3ccc4c(c3)N(C)C3CCCCN3C4=O)CC2)cc1 (centres undefined) | 3.3%
COc1ccccc1CN1CCOc2cc([S+](=O)([O-])N(C)C)ccc2C1 | i
Cc1ccc(C)c(C(=O)N2CCN(C(=O)c3nnn4c3COC(c3ccc(Cl)cc3)C4)CC2)c1 (centres undefined) | i
NCc1ccc(-c2nc(C3CCOC3)nn2Cc2ccccc2)cc1 (centres undefined) | 4.47µM*
COc1cc2c(cc1OC1CCCC1)NC(=O)C21CCN(Cc2ccncc2)CC1 | -3.9%[44.1 µM]
CC1CCC2(CC1)NC(=O)N(CC(=O)N1CCCCCC1)C2=O (centres undefined) | i
C[C@@H]1CN(C[C@@H]2CN(C(=O)C3CCC3)C[C@@H]2CO)C[C@H](C)O1 | -4.5%
COc1ccc(-n2c(SCC(=O)N3CCCc4ccccc43)nc3c([nH]c4ccccc43)c2=O)cc1 | 12.3%
COCCN1C(=O)c2cccn2CC1CNC(=O)c1cc(C)nn1C (centres undefined) | -16.9%
CC1CCc2nc(NC(=O)COc3ccc(C(C)(C)C)cc3)sc2C1 (centres undefined) | 71.9%
COc1ccccc1C(=O)NCCSc1c(C)[nH]c2ccccc12 | 14.8%
CCN(CC)S(=O)(=O)c1ccc(C(=O)NCCSc2c(-c3ccc(F)cc3)[nH]c3ccccc23)cc1 | 6.31µM*
Cc1ccccc1CCC1CCCN(S(C)(=O)=O)C1 (centres undefined) | -19.4%
Cc1ccc(C)c(CN2C(=O)c3ccccc3Sc3ccc(C(=O)NCCCOC(C)C)cc32)c1 | -16.2%
CC[C@H]1CN2CC[C@H]1C[C@@H]2CNS(=O)(=O)c1ccccc1 | i
CCn1ncc(N2CCCC(CC(=O)NCCN3CCCC3)C2)cc1=O (centres undefined) | 65.6%
Cc1ncsc1CN1CCCOCCNC(=O)[C@@H]2CCCC[C@@H]21 | 4.3%
Cc1cc(C)cc(C(=O)NC2CCN(c3cc(-c4ccccc4)[nH]n3)C2)c1 (centres undefined) | i
COc1cc(F)cc(-c2cnc3[nH]cc(CC(=O)NCc4cccnc4)c3c2)c1 | i
O=C1CC2(CCN(Cc3ccc(F)cc3)CC2)Oc2ccccc2N1c1ccccc1 | -1.1%
CCCc1cnc2c(c1SCC(=O)Nc1cccc(C)c1C)c(=O)n(C)c(=O)n2C | 0.7%
COc1ccc(Nc2cnc3ccc(-c4ccc(F)cc4)nn23)cc1OC | 2.82µM*
CC(C)(C)OC(=O)N1CCC(c2c(C(=O)NC3CCN(Cc4ccccc4)CC3)cnn2-c2ccc(F)cc2F)CC1 | 11.2µM*
SMILES | Pf Dd2 growth
CC(C)N(C)Cc1nnnn1CC(=O)NCc1nncn1C1CCCCC1 | 7.8%
O=C(c1noc(-c2ccc(F)cc2)n1)N1CCN(c2ccccc2F)CC1 | 10.8%
COc1ccccc1-c1nc2c(c(SCc3cccc(Cl)c3)n1)Cc1c(CO)cnc(C)c1O2 | 2.51µM*
O=C(NC1CCCCC1)N[C@H]1CO[C@H]2[C@@H]1OC[C@@H]2n1cc(-c2ccccn2)nn1 | -13.1%[44.1 µM]
O=C1CC2(CCN([S+](=O)([O-])c3ccccc3)C2)Nc2ccccc2N1 (centres undefined) | 1.7%
CN1CCN(C(=O)CC2CCCN(c3cnn(C)c(=O)c3)C2)CC1 (centres undefined) | 47.9%
CS(=O)(=O)NC[C@H]1OC[C@@H](NCc2ccc(S(C)(=O)=O)cc2)[C@@H]1O | 10.6%[44.1 µM]
O=C(NC1CCCN(c2cc(-c3ccccc3)[nH]n2)C1)c1ccccn1 (centres undefined) | i
CC(=O)Nc1ccc(N(C(=O)Cn2nnc3ccccc32)C(C(=O)NCc2ccccc2)c2ccc(C)cc2)cc1 (centres undefined) | 11.2µM*
OCc1cccc(-c2ccc3ncc(Nc4ccccc4F)n3n2)c1 | -5.8%[44.1 µM]
COc1ccc(-c2cnnn2-c2ccc(NC(=O)c3ccc(S(=O)(=O)N(C)C)cc3)cc2)cc1 | i
O=C(Nc1cnc(-c2ccccc2)nc1)c1cccc(F)c1 | i
Cc1nc(C2CC2)ncc1C(=O)N1CCC2(CC1)NC(=O)CC2C(=O)O (centres undefined) | -8.6%
CCNC(=O)Cc1c[nH]c2ncc(-c3ccccc3C)cc12 | 10.7%[44.1 µM]
CN1CCN(C(=O)C2(N(C)CCc3ccccc3)Cc3ccccc3C2)CC1 | 1µM*
O=C(C[C@@H]1CCNC[C@@H]1Cc1cc(-c2ccccc2)on1)N1CCC(n2c(=O)[nH]c3ccccc32)CC1 | -16.4%
COc1ccc(-c2ccc3ncc(Nc4ccc5c(c4)OCCO5)n3n2)cc1OC | i
CCN1C(=O)Cc2cc(C(=O)NCCC(C)C)ccc21 | i
O=C(Cc1cccc(Cl)c1)N1CCC(Oc2ncccc2C(=O)N2CCCCC2)C1 (centres undefined) | 7.94µM*
Cc1ccc(CN2CCSc3ccc(C(=O)N4CCN(c5ccc(Cl)cc5)CC4)cc32)cc1 | 8.91µM*
COc1ccccc1C(CC(=O)NCC(C)C)c1cn(C)c2ccccc12 (centres undefined) | i
CCc1cccc(NC(=O)N2C[C@@H](F)C[C@H]2C(=O)N2CCc3ccccc3C2)c1 | i
Cc1ccc(-c2[nH]c3ccccc3c2SCCNC(=O)c2ccc(S(=O)(=O)N3CCOCC3)cc2)cc1 | 10µM*
CCC(C(=O)Nc1cc(F)ccc1F)n1nc(C)c2c(C)n(-c3ccc(C)cc3)nc2c1=O (centres undefined) | 0.5%
COc1ccc(OC)c(S(=O)(=O)N2CCC(Oc3ccccc3-c3nc(C)no3)C2)c1 (centres undefined) | -10.9%
SMILES | Pf Dd2 growth
O=C(c1ccoc1)N1CCC(N2C(=O)C3(CCCCC3)C2c2ccncc2)CC1 (centres undefined) | -16.5%
CCOc1cccc(-c2nc(C(=O)NCCc3ccccc3OC)cs2)c1 | i
O=C(c1cocn1)N1C[C@@H](COCC2CC2)[C@H](c2ccccn2)C1 | -5.1%
Cc1ccc(CN2C(=O)[C@@H]3C[C@@H](O)CN3C3(CN(Cc4ccc(C#N)cc4)C3)C2=O)o1 | -19.2%[44.1 µM]
O=C(NC1CCCCC1)N1CCC(N2C(=O)C3(CCCCC3)C2c2ccncc2)CC1 (centres undefined) | 5.01µM*
Cc1ccc(CNC(=O)C2Cn3cccc3C(=O)N2C)o1 (centres undefined) | -2.2%
CS(=O)(=O)c1ccc(CN2CCN3C(=O)N(C4CCCCC4)C[C@H]3C2)cc1 | 36.2%[44.1 µM]
OCC1CCCCN1CCNc1nccc(-c2cccnc2)n1 (centres undefined) | -29.8%
Cc1nn2cc(CCNC(=O)C3NCCc4[nH]cnc43)nc2s1 (centres undefined) | -3.4%
CN1CCN(C(=O)C[C@@H]2CCNC[C@@H]2Cc2cc(-c3ccccc3)on2)CC1 | i
CC(C)CCCC1CN(C(=O)CN2CCCC2=O)CCO1 (centres undefined) | -4.2%
Cc1nc(CCC(=O)NCc2ccc3[nH]c(-c4ccccc4F)c(C)c3c2)n[nH]1 | -3.5%
C#C[C@H]1CN2CC[C@H]1C[C@@H]2CNC(=O)COc1ccccc1 | i
COc1cc2c(cc1OCc1ccccc1)N(C(=O)Cc1ccc3c(c1)OCO3)CC21CCN(C)CC1 | i
CCn1cc(C(=O)NCCc2ccccc2)c(=O)c2cc(S(=O)(=O)N(C)C3CCCCC3)ccc21 | -6.7%
COc1cccc(N2CC(C(=O)NCc3cccc(Cl)c3)NC2=O)c1 (centres undefined) | -18.9%
COCC(=O)N[C@H]1C[C@@H](CO)N(Cc2ccccc2Br)C1 | 6.1%
Cc1nc(-c2cccs2)cc([C@H]2CN3CC[C@H]2C[C@@H]3CNC(=O)c2ccc(N(C)C)cc2)n1 | 7.08µM*
